Experimental data taken from PubChem BioAssay AID651718 (The Scripps Research Institute Molecular Screening Center, 2012).
The whole screen tested about 360,000 compounds, of which about 2,700 (0.75%) were called active. Rule as the data show it: active = inhibition above about 4.5%; inactive = the rest. Only a selection was taken, and actives are over-represented in it overall.

system: Methionine sulfoxide reductase A (Bos taurus); test: bovine MsrA enzyme inhibitors, primary screen, biochemical, absorbance, HTS (AID 651718); details: purified bovine MsrA, absorbance read-out; at 15.5 µM; hits give high values;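 also: 0% = vehicle wells with enzyme and 100% = reference inhibitor wells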

inhibition, active:
O=C(O)c1cccc(NC(=S)N/N=C/c2c[nH]c3ccccc23)c1 5.25%, COc1cc(C2C(C(=O)c3sc(C)nc3C)=C(O)C(=O)N2CCN(C)C)cc(OC)c1OC (configuration not stated) 18.4%, C/C(=N\Nc1ccc(S(N)(=O)=O)cc1[N+](=O)[O-])c1cccs1 4.74%, CC(=O)c1ccc(N2CCN(CC(=O)Nc3ccccc3N3CCOCC3)CC2)cc1 4.88%, COc1cccc(C2=CC(=O)C[C@H](c3ccc(F)cc3)C2)c1OC 6.7%, COc1ccc(/C=C2\SC(=O)N(CCC(=O)NC3CCS(=O)(=O)C3)C2=O)cc1 (configuration not stated) 7.15%, CC(=O)c1sc2nc(SCC(=O)N3CCCCC3)[nH]c(=O)c2c1C 6.38%, CS(=O)(=O)c1ccc2nc(NC(=O)c3ccc(Cl)nc3)sc2c1 4.77%, O=C(Nc1ccc(C(=O)O)cc1)/C(=C/c1ccc([N+](=O)[O-])cc1)NC(=O)c1ccccc1 5.97%, NC(=O)c1ccc(Nc2ccc3c(c2)CCC3)c([N+](=O)[O-])c1 13.9%, CCN(CC)CCCC(C)n1c2nc(=O)[nH]c(=O)c-2nc2cc(Cl)ccc21 (configuration not stated) 14.4%, Cc1n[nH]c(=O)nc1N/N=C/c1cccs1 5.54%, COc1cccc(-c2nn(C)c3sc(C(=O)N4CCN(c5ccccc5)CC4)cc23)c1 4.59%, COc1ccc(C2=NS(=O)(=O)N(C)C(C(=O)N3CCCCC3)=C2)cc1 5.54%, COc1ccc(CC(=O)c2ccc(O)cc2O)cc1OC 5.45%, O=C(N/N=C/C=C/c1ccco1)c1cccs1 5.18%, Cc1ccc(Nc2ccc(C(N)=O)cc2[N+](=O)[O-])cc1 11.1%, COCCNC(=S)N/N=C/c1c(C)[nH]c2ccccc12 5.52%

inhibition, inactive:
CCCCC(=O)Nc1ccccc1N1CCN(c2ccc(F)cc2)CC1 -1.12%, O=C(NS(=O)(=O)c1cccs1)[C@H]1O[C@@H](n2ccc(=O)[nH]c2=O)[C@H](O)[C@@H]1O -0.74%, Cc1[nH]c2ccccc2c1/C=N/NC(=O)CNC(=O)c1ccc2c(c1)OCO2 2.56%, CCC(C(=O)OC)n1cnc2scc(-c3ccc(C)cc3)c2c1=O (configuration not stated) 2.62%, COC(=O)c1c(-c2ccc(OC)cc2)c2c(c3c4cc(OC)ccc4n(S(=O)(=O)c4ccc(F)cc4)c13)C(=O)N(C)C2 1.35%, CCCCNc1cccc2c1S(=O)(=O)N[C@@H](C)CO2 0.33%, Cc1[nH]nc2c1C(c1ccc(Br)cc1)NC2=O (configuration not stated) 0.64%, Cn1nc(C(=O)OCC(=O)N(Cc2ccccc2)C(C)(C)C)c2ccccc2c1=O -1.57%, CCCCN1C(=O)C(CC(=O)NCc2cccs2)CC(C(=O)N2CCOCC2)=C1C (configuration not stated) 0.14%, CC1(C)N=C(c2ccccn2)C(C)(C)N1O 0.21%, Cc1ccc(CSc2nsc(C)c2C#N)cc1 0.38%, O=c1[nH][nH]c2c1[C@H](c1ccc(Cl)cc1)O[C@H](CCc1ccccc1)C2 -0.84%, O=C(O)c1ccccc1Cc1ccc(F)c2ccccc12 0.31%, Cc1ccc(-c2noc(CC(c3ccccc3)c3ccccc3)n2)cc1 0.66%, Cc1cc(C)cc(OCC(=O)NNC(=O)c2cc3ccccc3oc2=O)c1 0.25%, COc1cccc(CNC(=O)[C@H]2CCCN2C(=O)[C@H]2CCCN2C(=O)c2cc(F)cc(F)c2)c1 0.79%, O=C(O)C(CCc1ccccn1)c1ccccc1 (configuration not stated) -0.84%, Cn1c(=O)c2c(nc(N/N=C/c3cccs3)n2Cc2ccc(Br)cc2)n(C)c1=O -0.37%, Cc1cc2c(=O)n(CC(=O)NCC(=O)Nc3ccc(C(C)C)cc3)cnc2s1 -2.15%, O=C(Nc1ccccc1N1CCOCC1)c1ccncc1 1.2%, CC(C)(C)NC(=O)CSc1nnc(NC(=O)CCc2ccccc2)s1 0.59%, COCCNC(=S)N(C)[C@H]1C[C@H]2c3[nH]c4ccccc4c3CCN2C[C@H]1[C@H](C)O 0.16%, O=S1(=O)c2c(cccc2N2CCCCC2)O[C@H](COCc2ccccc2)CN1C1CC1 -0.51%, O=C(NCc1ccccc1)[C@H]1CCCN1C(=O)[C@H]1CCCN1C(=O)c1cc(F)cc(F)c1 0.16%, CC(=NNC(N)=O)c1ccc(Cl)c(-n2cccc2)c1 -0.35%, CC(=NNC(=O)c1ccncc1)c1ccc(Cl)c(Cl)c1 -0.76%, O=C(C(=O)N1CCC(CNS(=O)(=O)Cc2ccccc2)CC1)c1cc2ccccc2o1 1.99%, Cc1cc(C)c(S(=O)(=O)NCCCN2CCOCC2)cc1Br -0.29%, COc1ccccc1Oc1ccc(N/C=C2/CCCC2=O)cc1 1.18%, CCOc1cc(/C=N/NC(=O)c2cccc(S(=O)(=O)N3CCOCC3)c2)ccc1OCC(=O)N(C)C 4.25%, COc1cccc(NC(=O)N(C)C[C@@H]2OCc3cn(nn3)CCCC(=O)N([C@@H](C)CO)C[C@H]2C)c1 0.43%, CCN(CC)c1ccc(C(=O)N/N=C(\C)c2cccc(OC)c2)cc1 1.78%, COc1cc(/C=C/C(=O)OCC(=O)N2CCOCC2)ccc1OCC#N 2.74%, CC1CCCN(c2cccc3c2S(=O)(=O)N(Cc2ccc(F)cc2)[C@@H](C)[C@H](c2ccccc2)O3)C1 (some centres not stated) 0.93%, C[C@H](O)[C@@H]1C(=O)N2CCc3c([nH]c4c(-c5ccc6c(c5)OCO6)cccc34)[C@@H]2C[C@@H]1N(C)C(=O)c1ccco1 -0.82%, CSc1ccc(Oc2cccc3c2S(=O)(=O)N([C@H](C)c2ccccc2)C[C@@H](COCc2ccccc2)O3)cc1C 0.09%, COc1ccc(-n2nnnc2SCC(=O)c2ccc(OC)c(OC)c2)cc1 1.76%, CNS(=O)(=O)c1ccc(NC(=O)C2CC(=O)N(c3ccc(Cl)cc3)C2)cc1 (configuration not stated) 1.4%, O=C(Nc1c(Cl)c(C2CC2)nn1-c1ccccc1)C(Cl)(Cl)Cl -0.78%, Cc1noc(C)c1NC(=O)Nc1ccc2c(c1)C(=O)N([C@H](C)CO)C[C@H](C)[C@H](CN(C)Cc1ccncc1)OCCCC[C@@H](C)O2 -0.23%, O=C(CSc1nnc(-c2cccnc2)n1Cc1ccco1)c1ccc(Cl)c(Cl)c1 -1.02%, O=C(Cc1ccccc1)N/N=C/c1ccc(Cl)cc1Cl 0.83%, CCCCCCCCN1C(=O)[C@@H](CC(=O)NCc2ccccc2)C[C@@]2(C(=O)OC)C1=C[C@H](C(C)(C)C)O[C@@H]2C 0.32%, CC(C)(C)n1nc(C2CC2)c(Br)c1NC(=O)c1ccccc1F -0.05%, O=C(NCC(c1ccco1)N1CCc2ccccc21)c1cccc(F)c1 (configuration not stated) -0.1%, Cc1c(C=O)c2ccccc2n1CC(=O)O 2.23%, CCOC(=O)c1c(NC(=S)NC(=O)/C=C/c2cccs2)sc(C)c1C -0.71%, CCN(CC)CC1(O)CCN(C(=O)c2ccc(Cl)c(Cl)c2)CC1 -0.14%, CC1=C(N2CCN(c3ncccn3)CC2)CCC1=O 0%, CCOc1ccccc1C(=O)N1CCC[C@@H]1C(=O)N1CCC[C@H]1C(=O)NCc1ccccc1 0%, COC(=O)[C@]12C[C@H](CC(=O)NCc3cccc(C(F)(F)F)c3)C(=O)N(Cc3ccc4c(c3)OCO4)C1=C[C@H](COCc1ccccc1)O[C@@H]2C 0.87%, CCc1n[nH]c(=S)n1/N=C/c1c[nH]c2ccc(Br)cc12 0.05%, COC(=O)[C@]1(Cc2ccccc2)NC=C(C(=O)c2ccccc2)[C@@H]1c1cccc(OC)c1 1.03%, Cc1ccc(S(=O)(=O)c2c[nH]c3ccc(Cl)cc3c2=O)cc1 -0.29%, O=C(O)Cn1cnc2c(NCc3ccccc3)ncnc21 0.37%, Cc1cc2nc3c(=O)[nH]c(=O)nc-3n(C[C@H](O)[C@H](O)[C@H](O)CO)c2cc1C 2.57%, COc1ccc(C(=O)Nc2c(N)nc(SCC(=O)N3CCC(C)CC3)[nH]c2=O)cc1OC -1.43%, CN1C(=O)C(CC(=O)Nc2ccccc2)S/C1=N/c1nccs1 (configuration not stated) 1.53%, Cc1cc(Br)cn2c(Cc3ccccc3C(F)(F)F)c(-c3ccc(C#N)cc3)nc12 -0.24%, COc1cccc(CNCc2ccc3c(c2)OCO3)c1 0.46%, Nc1ncnc2c1ncn2[C@@H]1O[C@H](C(=O)N[C@@H](CCc2ccccc2)C(=O)N2CCCN(Cc3cccs3)CC2)[C@@H](O)[C@H]1O -0.82%, COCc1cc(N2CCN(C(=O)OC(C)(C)C)C[C@@H]2C)ccc1N1CCN(Cc2ccccc2)[C@H](C)C1 -0.33%, COc1ccc(NC(=O)N(C)C[C@@H]2OCCCC[C@@H](C)Oc3ccc(NC(=O)NC4CCCCC4)cc3C(=O)N([C@H](C)CO)C[C@@H]2C)cc1 -0.24%, O=C1Nc2ccccc2C1=NN=Cc1ccco1 0.16%, Cn1nc(C(F)(F)F)c2cc(C(=O)N3CCOCC3)sc21 -0.18%, COc1cccc(CC(=O)N2CCN(C(=O)C(=O)c3cccc(C(F)(F)F)c3)CC2)c1 -0.48%, C=CCN1C(=O)N(Cc2ccccc2)c2ccccc2S1(=O)=O 3.26%, CC(C)C[C@H](NC(=O)CC1CCCC1)C(=O)N1CCC[C@H]1C(=O)NCc1ccccc1 0.9%, O=C(NCc1ccccc1)[C@H]1CCCN1C(=O)[C@H]1CCCN1C(=O)N1CCOCC1 -0.41%
